Screening data as filed in PubChem.
This is a sample that favours compounds with a hit; in the whole collection about 12% have one here.
SARS PLP yeast: SARS-CoV PLP inhibition in yeast | S. cerevisiae expressing SARS-CoV PLpro, growth rescue | Potency, µM (highest dose often 32.9 µM), inactives show at the top dose activity, positive = growth rescue, usual class: activators | hit rate 0.19% among 330,000 | AID 485353; calls by dose curve; also: 0% is about no effect; nearly all actives have a fitted effect of over 55% in size
Pf growth 48h: inhibits P. falciparum growth in the first generation, 48 h | Potency, µM (highest dose often 28.7 µM), inactives show top-dose activity change, negative = inhibition, hits mostly inhibitors | hit rate 5.9% among 310,000 | P. falciparum luciferase growth in erythrocytes, 48 h; also: % is scaled to controls: 0 for no effect and ±100 for the full control effect
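Here the parasites carry a stable luciferase gene and grow inside erythrocytes in Albumax-based RPMI medium with compound for one erythrocytic cycle. Activity is scored as loss of luminescent signal.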
AmpC inh detg: inhibitors of E. coli AmpC beta-lactamase with detergent. hit rate 0.041% among 370,000. AmpC hydrolysis of nitrocefin, absorbance 480 nm, 0.01% Triton. AID 485294. Potency, µM (series often up to 114 µM), for the others: at the top dose activity change, negative = inhibition, most hits filed as inhibitors. P00811;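 also: 0% = no-compound wells and -100% = no-enzyme wells; nearly all actives have a fitted effect of over 25% in size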
Target sequence (P00811 whole entry, looked up): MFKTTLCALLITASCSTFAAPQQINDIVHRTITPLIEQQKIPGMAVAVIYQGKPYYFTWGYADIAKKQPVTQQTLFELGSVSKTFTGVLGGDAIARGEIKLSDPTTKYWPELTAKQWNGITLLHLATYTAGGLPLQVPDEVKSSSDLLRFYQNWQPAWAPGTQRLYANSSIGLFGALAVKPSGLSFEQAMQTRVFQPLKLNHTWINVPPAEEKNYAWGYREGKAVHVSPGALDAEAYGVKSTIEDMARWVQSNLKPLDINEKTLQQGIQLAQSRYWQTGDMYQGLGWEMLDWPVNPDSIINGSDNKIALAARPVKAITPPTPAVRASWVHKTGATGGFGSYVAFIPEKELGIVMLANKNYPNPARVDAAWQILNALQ
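AmpC (5.3 nM in the dispensed reagent) in 20 mM phosphate pH 7.0 with 0.01% (detergent screen) or 0.0001% Triton X-100 was preincubated with compounds for 15 min at room temperature. Nitrocefin was then added from an 800 uM solution, and hydrolysis was followed at 480 nm.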
AmpC inh no detg: blocks E. coli AmpC beta-lactamase in detergent-free assay; P00811; AmpC nitrocefin hydrolysis, absorbance 480 nm, 0.0001% Triton; Potency, µM (series often up to 57.1 µM), for the others: top-dose activity change, negative = inhibition, most hits filed as inhibitors; hit rate 0.52% among 330,000; AID 485341;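 also: plate controls were no compound for no effect and no enzyme for full effect; nearly all actives have a fitted effect of over 20% in size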
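AmpC (5.3 nM in the dispensed reagent) in 20 mM phosphate pH 7.0 with 0.01% (detergent screen) or 0.0001% Triton X-100 was preincubated with compounds for 15 min at room temperature. Nitrocefin was then added from an 800 uM solution, and hydrolysis was followed at 480 nm.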
Sm TGR inh: inhibitors of Schistosoma mansoni thioredoxin glutathione reductase; Q962Y6; purified TGR, DTNB reduction, TNB absorbance 405 nm; Potency, µM (doses to about 114 µM), for the others: top-dose activity change, negative = inhibition, most hits filed as inhibitors; hit rate 3% among 360,000; also: % is scaled to controls: 0 for no effect and ±100 for the full control effect; nearly all actives have a fitted effect of over 60% in size
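First, TGR (20 nM dispensed) and NADPH were mixed with compound. Second, a 15 min room-temperature incubation followed. Third, further NADPH and then DTNB were added to start the reaction. Finally, TNB absorbance was monitored kinetically.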
Pf growth 96h: inhibits malaria parasite growth, 96 h; P. falciparum luciferase reporter growth, 96 h; hit rate 6.9% among 320,000; Potency, µM (doses to about 28.7 µM), for inactives: top-dose activity change, negative = inhibition, most hits filed as inhibitors; also: % is scaled to controls: 0 for no effect and ±100 for the full control effect
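P. falciparum expressing integrated firefly luciferase grown in erythrocytes (2% hematocrit, 0.05% parasitemia final) with compounds for 96 hours at 37 C, 5% CO2. Growth inhibition read as loss of luminescence after adding luciferase detection reagent.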
Active calls of the source: *; ? = inconclusive; nt = not tested or not shown; [ ] = remark or other dose. Unless noted, calls follow the shape of the dose curve; as a rule, active = well fitted curve in the direction sought with a large enough effect; inconclusive = small, poorly fitted or top-dose-only effect, or another doubt; inactive = no such curve, though single readings can be large; an effect the other way counts as inactive or inconclusive. Potency is read from the fitted curve at half-maximal effect.

SMILES | SARS PLP yeast | Pf growth 48h | AmpC inh detg | AmpC inh no detg | Sm TGR inh | Pf growth 96h
N#Cc1ccc2ccn(CC(=O)NCc3ccccc3)c2c1 | 5.3% | -18.1% | 2.1% | 1.1% | -2.4% | nt
CC(=O)Nc1ccc(OC(=O)N(C)c2ccccc2)cc1 | 25.3% | 36.1% | ? | -16.3% | -0.9% | 12.8%
COc1ccc(S(=O)(=O)Nc2ccc(O)c(Sc3ncn[nH]3)c2)cc1 | -0.1% | -9.2% | ? | -27.2% | -10.4% | -2.7%
CCc1cc(=O)oc2cc(C)cc(OC(C)C(=O)NCCCn3ccnc3)c12 (stereo not drawn) | 3.6% | 10.4µM* | -4.9% | -3.3% | -16.8% | ?
CN(C)c1cc[n+](CC(=O)Nc2ccccc2C(F)(F)F)cc1 | 0.0% | ? | -9.7% | -15.2% | -6.7% | 6.3%
Fc1ccc2c(c1)nnn2C1CCN(Cc2nnnn2C2CCCCC2)CC1 | -3.8% | ? | 3.2% | 74.6% | 7.8% | -8.3%
N#C/C(=C\c1ccc(Sc2ccc(Cl)cc2)o1)c1nc2ccccc2[nH]1 | -34.2% | 0.185µM* | -13.9% | 28.2µM* | -16.3% | -12.1%
CCc1ccc(NC(=O)Nc2cn(C)c(=O)c3ccccc23)cc1 | nt | nt | 1.7% | nt | 3.3% | nt
CCOC(=O)CC(C)(C)/C(C)=N/Nc1ccc([N+](=O)[O-])cc1[N+](=O)[O-] | 0.0% | 18.1% | 4.1% | -19.3% | 1.9% | 26.2%
CCOc1ccccc1CNC(=O)c1ccc(N2Cc3ccccc3Oc3ncccc32)s1 | nt | nt | 4.3% | nt | -1.2% | nt
COc1ccc(C(=O)NN2C(=O)C3C4C=CC(O4)C3C2=O)cc1 (stereo not drawn) | -2.0% | 0.0% | 2.5% | -19.4% | 17.8µM* | 37.9%
CCOc1ccc(C(c2c(O)cc(C)n(CCOC)c2=O)N2CCN(c3ccccc3F)CC2)cc1 (stereo not drawn) | nt | nt | 9.6% | nt | 10µM* | nt
Cc1ccc(S(=O)(=O)CCC(=O)OCC(=O)NCC(=O)Nc2c(C)cc(C)cc2C)cc1 | -10.5% | -1.6% | -16.6% | 21.0% | 0.0% | 4.1%
O=C(c1ccccc1)C1CCN(C(=O)c2c(F)cccc2F)CC1 | 3.1% | 6.6%[0.00184 µM] | -2.1% | -0.3% | 15.4% | 0.0%
COc1ccccc1-n1c(=O)c(C#N)c(-c2ccc([N+](=O)[O-])cc2)c2cc(C(=O)c3ccccc3O)cnc21 | 0.3% | 2.62µM* | -2.0% | 13.8% | -16.2% | 1.85µM*
CCCn1nc(-c2nnc(-c3ccc(C)c(C)c3)o2)c2ccccc2c1=O | 1.1% | 15.4% | -0.4% | -13.8% | -11.9% | 32.5%
COc1ccc(N2CCN(c3c(S(=O)(=O)c4ccccc4)cnc4ccc(OC)cc34)CC2)cc1 | -71.9% | 8.28µM* | -7.6% | 12.1% | -23.9% | 4.15µM*
S=C(NCc1ccco1)Nc1ccc(Br)cc1Cl | 0.9% | 38.3% | 0.3% | -38.4% | ? | 32.5%
COc1ccc(CCNC(=O)c2cc(S(=O)(=O)N3CCCCC3)ccc2Cl)cc1 | -5.4% | 2.6% | ? | -4.5% | -6.7% | ?
Cc1ccc(C(=O)NCC(c2ccco2)S(=O)(=O)c2ccccc2)cc1C (stereo not drawn) | nt | nt | 9.9% | nt | -16.5% | nt
CCC(=O)Nc1sc(C(=O)Nc2ccccc2F)c(C)c1C(=O)OC | 2.0% | 5.5% | -4.9% | -14.8% | 6.4% | 2.08µM*
COc1ccc(C(=O)Nc2ccc3ccccc3c2)cc1 | 0.7% | 0.0% | 8.3% | -24.4% | ? | 1.0%
O=C(c1cnc2c(c1)COc1ccccc1-2)c1ccccc1O | nt | nt | 1.8% | nt | 5.1% | nt
COc1ccc(NS(=O)(=O)c2cc(NC(=O)C3CC3)ccc2N2CCCCC2)cc1 | -2.5% | -26.7% | -13.3% | -35.9% | 5.3% | 10.4µM*
COc1ccc(N/C=C\C(=O)c2ccc(Br)cc2)cc1OC | ? | 71.4% | -8.2% | -11.9% | -5.2% | 1.85µM*
SMILES | SARS PLP yeast | Pf growth 48h | AmpC inh detg | AmpC inh no detg | Sm TGR inh | Pf growth 96h
COCCN(C(=O)CCl)C(C(=O)NC1CCCCC1)c1ccccc1C (stereo not drawn) | -9.7% | 10.4µM* | -1.3% | -15.5% | 3.55µM* | 8.28µM*
COc1ccc(CNC(=O)CC2C(=O)NCCN2CC(C)(C)C)c(OC)c1 (stereo not drawn) | -0.8% | -7.7% | 4.3% | 10.0% | -19.7% | 10.4µM*
O=c1ccc2ccc(Oc3ccc([N+](=O)[O-])cc3[N+](=O)[O-])cc2o1 | -5.7% | -0.2% | 2.1% | -23.5% | 39.8µM* | -16.3%
Cc1ccc(-c2n[nH]c(=S)n2/N=C/c2ccc(C)s2)cc1 | -1.9% | 11.7µM* | -0.7% | -26.5% | 5.0% | 11.7µM*
Cc1ccc(C)c(CN2CCC(n3nnc4cc(F)ccc43)CC2)c1 | 1.6% | 8.28µM* | -5.4% | -12.0% | 5.9% | 13.1µM*
CCOC(=O)Cn1c(=O)oc2cc(S(=O)(=O)N3CCN(c4cc(C)ccc4C)CC3)ccc21 | nt | nt | -6.1% | nt | -1.0% | nt
CCN1CCN(Cc2ccc(NC(=O)c3ccc(C)c(NC(=O)c4nccn4C)c3)cc2C(F)(F)F)CC1 | 1.3% | ? | 1.5% | 59.2% | 10.2% | -25.0%
CC1(C)CC(=O)C(C(=O)c2ccccc2)C(=O)C1 | 1.3% | 13.8% | -0.1% | -26.7% | ? | ?
O=[N+]([O-])c1ccc(Oc2cccc(Br)c2)c2ccncc12 | -32.6% | 11.7µM* | -0.1% | -32.8% | 0.3% | nt
Cc1cc(C)cc(Oc2ccc(N)cc2)c1 | 5.7% | 26.6% | 0.6% | 1.7% | -1.0% | 11.7µM*
C=CCCC(=O)N1CCC(n2nccc2NC(=O)c2ccccc2C)CC1 | 5.5% | 6.2% | 0.6% | -11.3% | 0.6% | ?
O=C(Nc1ccc(Cl)c(S(=O)(=O)N2CCOCC2)c1)c1ccc(OCC2CCCO2)cc1 (stereo not drawn) | 4.0% | 11.7µM* | -0.5% | 75.2% | -7.3% | 4.15µM*
Cc1cc(NCCCn2ccnc2)n2nc(-c3ccc(F)cc3)cc2n1 | 3.7% | 4.15µM* | -4.7% | 25.8% | -6.5% | -3.7%[5.75 µM]
O=C(CN1C(=O)CC(c2ccco2)Sc2ccccc21)Nc1ccccc1F (stereo not drawn) | ? | ? | -2.3% | -26.0% | 25.1µM* | ?
COc1ccc(/C=C2/N=C(SCC(=O)Nc3cc(C)on3)N(c3ccccc3)C2=O)cc1 | 14.8% | 29.7% | ? | -10.4% | -10.8% | 28.9%
COc1ccc(-c2cc(=Nc3ccc(C)cc3)c3ccccc3o2)cc1 | -13.8% | ? | -4.7% | -13.3% | 9.5% | 6.57µM*
CCN1CCN(Cc2cc(OC)c(OC)cc2[N+](=O)[O-])CC1 | 4.0% | 57.7% | -4.3% | -2.8% | 31.6µM* | 73.5%
Cc1nn(CC(=O)OC(C)C(=O)Nc2ccccc2[N+](=O)[O-])c(C)c1[N+](=O)[O-] (stereo not drawn) | 0.2% | 2.5% | -8.4% | -14.7% | -0.1% | -3.5%
N=C1C(c2ccccc2)=C(O)CN1CCCO | 3.4% | ? | -0.2% | -11.3% | 3.9% | 14.7µM*
CC(C)C[C@@H](CN=[N+]=[N-])N1CCN(C)CCC1=O | -2.9% | 9.1% | -13.6% | 3.1% | -29.0% | 14.7µM*
